According to PubChem BioAssay AID1209 (Sanford-Burnham Center for Chemical Genomics, 2008):
Several values for one entry are separate records, joined by “and”; a condition that tells them apart may be missing. Equal values may be shown once. The campaign covered roughly 190,000 compounds. About 810 (0.43%) were called active. Rule as the data show it: active = inhibition above about 50%; inactive = the rest. The full list was thinned out, with actives kept by preference.

Target: Mannose-6-phosphate isomerase (Homo sapiens) (UniProt P34949)
Assay: inhibitors of human PMI, primary screen, biochemical, fluorescence intensity, coupled assay (AID 1209);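 also: plate controls were DMSO vehicle for no effect and wells lacking substrate for full effect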
Settings: purified PMI enzyme, at 20 µM, stronger effect = higher value

Sequence of Mannose-6-phosphate isomerase (Homo sapiens) (P34949 whole entry, looked up): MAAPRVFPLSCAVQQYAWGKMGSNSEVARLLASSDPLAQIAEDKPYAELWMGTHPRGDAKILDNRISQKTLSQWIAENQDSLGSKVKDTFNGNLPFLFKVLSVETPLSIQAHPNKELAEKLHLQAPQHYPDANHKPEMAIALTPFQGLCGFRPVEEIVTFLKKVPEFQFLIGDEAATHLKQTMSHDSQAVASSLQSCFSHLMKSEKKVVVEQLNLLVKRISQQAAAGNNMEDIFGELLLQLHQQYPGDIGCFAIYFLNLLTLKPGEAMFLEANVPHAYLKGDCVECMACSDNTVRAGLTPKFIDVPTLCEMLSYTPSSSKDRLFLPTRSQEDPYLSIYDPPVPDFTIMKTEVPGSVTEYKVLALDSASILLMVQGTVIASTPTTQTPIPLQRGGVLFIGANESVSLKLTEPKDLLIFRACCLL

inhibition, active:
O=[N+]([O-])c1c(NCCO)cc(N2CCN(Cc3ccc4c(c3)OCO4)CC2)c2nonc12 55.4%, COc1ccc(-c2ccc(C(=O)O)o2)c([N+](=O)[O-])c1 73.7%, COc1cc(C(=O)NNC(=S)Nc2ccc(S(N)(=O)=O)cc2)cc(OC)c1OC 56.6%, COc1ccc(/C=N\NC(=O)c2cc(O)c(O)c(O)c2)cc1CN1CCN(c2ccc(F)cc2)CC1 58.1%, CCN(CC)S(=O)(=O)c1ccc(/C=C/C(=O)OCC(=O)Nc2ccc(S(N)(=O)=O)cc2)cc1 70.7%, CCN(CC)CCOC(=O)c1c(C)oc2ccc(O)cc12 81.6%, COc1ccc(C2CC2/C(C)=N/OC(=O)c2ccc(F)cc2)cc1 (configuration not stated) 73.5%, CCOC(=O)C1=C(C)NC(=O)NC1c1c(C)nn(-c2ccccc2)c1Cl (configuration not stated) 53.9%, C[C@](N)(Cc1ccc(O)c(O)c1)C(=O)O 57.7%, CCn1c(SCC(=O)N/N=C/c2ccc(O)c(OC)c2)nc2ccccc21 61.7%

inhibition, inactive:
CCN1CCN(C(=O)c2oc(=O)c3ccccc3c2-c2ccc(C)cc2)CC1 -1.6%, Cc1ccc(-n2c(SCC(=O)N(C)C3CCS(=O)(=O)C3)nc3ccccc3c2=O)cc1 (configuration not stated) -4.5%, COC(=O)c1ccc(C2C(Oc3ccc(OC)cc3)C(=O)N2CCc2ccc(F)cc2)cc1 (configuration not stated) -0.6%, Oc1ccccc1/C=N/N1CCCCC1 10.8%, CCOC(=O)c1cc(-c2ccccc2)sc1NC(=O)c1cc(OC)c(OC)c(OC)c1 13%, CC1(C)CC(N2CCCC2)=CC(=[N+]2CCCCC2)C1 12.6%, COc1ccccc1/C=C/C(=O)Nc1cccc(S(=O)(=O)NC2=NCCCCC2)c1 -3.7%, COc1ccccc1NC(=O)CCN1CCCCCC1 -1.2%, Cc1nc2ccc(NC(=O)c3ccc(S(=O)(=O)N4CCOCC4)cc3)cc2s1 1.9%, O=C(C1CCCC1)N1CCC(CO)(Cc2ccccc2Cl)CC1 0.9%, O=C(Nc1nc2ccc(S(=O)(=O)N3CCCC3)cc2s1)C1CCCCC1 7.3%, COc1ccc(NC(=O)/C=C/c2ccc(OC)c(OC)c2)cn1 -4.6%, O=C(O)c1ccc2nc(-c3ccccc3)sc2c1 -10.7%, CCN(CC)CCNC(=O)C1CCC(=O)N1CCc1ccccc1 (configuration not stated) 4.7%, Cc1ccc(Cl)cc1NC(=O)N[C@@H](C)C(=O)O -0.2%, Cc1csc(=Nc2c(C)n(C)n(-c3ccccc3)c2=O)n1-c1ccccc1 1.6%, Cn1c(N)c(C(=O)NCc2ccccc2)sc1=S 12.3%, CCOc1ccc(NC(=O)N2CCC(c3nc4ccccc4[nH]3)CC2)cc1 -14.1%, CC1=Nn2c(nnc2-c2n[nH]c3c2CCC3)SC1 3.5%, Cc1ccc(Nc2nnns2)cc1C 47.5%, O=C(NCCc1ccccc1)C1CCN(S(=O)(=O)N2CCC3(CC2)OCCO3)CC1 17.1%, O=C(OC1CCOC1=O)c1cc(-c2ccccc2)nc2ccccc12 (configuration not stated) 8.9%, COc1ccc(/C=N/NC(=S)SC)cc1OC 12.8%, C=CCn1c(SCC(=O)N2CCCCC2)nnc1-c1ccncc1 -1.3%, CCc1c(C(C)S(=O)(=O)c2ccccc2)[nH]c(=O)n1CC (configuration not stated) -38%, COc1ccc(N2C(=O)/C(=C/N(C)C)NC2=S)cc1 6.1%, Nc1nc2c(s1)COc1ccccc1-2 12.7%, c1ccc2[nH]c(SCCN3CCOCC3)nc2c1 -3.1%, CCOc1ccc(OCC(=O)OCn2c(SC)nnc(C)c2=O)cc1 15.9%, Fc1ccccc1Cn1c2[n+](c3ccc(C(F)(F)F)cc31)CCCCC2 10.3%, N#CC(c1ccc(F)cc1)c1ccc(C(=O)c2ccc(F)cc2)cc1 (configuration not stated) 5.1%, COc1ccc2c(c1)CC/C(=C/c1ccco1)C2=O 33.2%, Cc1ccc(COc2ccc(Br)cc2/C=N/O)cc1 19.7%, CCC(=O)Nc1ccc(OCc2nc3ccccc3s2)cc1 25%, c1cnc2c(c1)ccc1cccnc12 5.7% and 24.3%, CC(C)C(C)NC(=O)COC(=O)c1cccc(C(=O)OCC(=O)NC(C)C(C)C)n1 (configuration not stated) 21.9%, Cc1cc(NC(=O)C23CC4CC(C2)CC(n2cnc([N+](=O)[O-])n2)(C4)C3)no1 2.7%, O=[N+]([O-])c1cc2oc3c(c2c(C=NCc2ccncc2)c1O)CCCC3 27.8%, Nc1ccccc1Oc1c(F)c(F)c(Oc2ccccc2N)c(F)c1F 18.8%, Cn1c(=O)n(C)c2cc(S(=O)(=O)Nc3cc(Cl)ccc3O)ccc21 9.8%, O=C1CCC([N+](=O)[O-])C(c2cccc(Br)c2)N1 (configuration not stated) -1%, CC(=O)c1nnn(-c2ccc([N+](=O)[O-])cc2C)c1C -15.2%, COc1cc(C(=S)N2CCCC2)cc(OC)c1O 17.5%, CCOc1c(Cl)cc(CNC(C)(C)CC(C)(C)C)cc1OC 4.6%, c1cc(Nc2cccc3nccnc23)c2nccnc2c1 28.5%, CCOC(=O)C1=C(C)NC(=O)CC1c1cc2c(cc1Br)OCO2 (configuration not stated) 1.2%, CCc1cccc2c(C(=O)Cn3nnc(-c4ccc(OC)c(OC)c4)n3)c[nH]c12 13.9%, Cc1ccc(C)c(NC(=O)CSc2ccc(-c3ccco3)nn2)c1 8.2%, COC(=O)c1ccc(-c2nc(O)c3cnccn23)cc1 -13.6%, COCCN(CCOC)S(=O)(=O)c1ccc(C(=O)Nc2nnc(COC)o2)cc1 -8.8%, CC(=O)Nc1ccc(C2=NN(Cc3nnc(-c4ccccc4)o3)C(=O)SC2)cc1 2.2%, COc1ccc(N(C)C(=O)Nc2ccc3c(c2)nnn3C)cc1 15.5%
